Test [1] can be described thus: qHTS assay to identify small molecule agonists of the androgen receptor (AR) signaling pathway in the presence of an antagonist - cell viability counter screen (AID 1259379).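 Note: MDA-kb2 human breast cancer cells carrying an MMTV luciferase reporter; series mostly up to about 92 µM; nearly all actives have a fitted effect of over 25% in size.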 In outline: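 Cytotoxicity counter-screen run in the same wells as the nilutamide-challenged (3.0 µM final) AR agonist assay in MDA-kb2 cells. Compounds tested at 15 concentrations for 16 h, 37 °C without CO2; CellTiter-Fluor fluorescence read.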
Background: qHTS replaces the single test concentration by a dilution series.

Test [2] is described as follows: qHTS assay to identify small molecule antagonists of the estrogen receptor beta (ER-beta) signaling pathway - cell viability counter screen (AID 1259382).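 Note: HEK293T cells carrying ER-beta-UAS-bla reporter stimulated with estradiol; series mostly up to about 92 µM; nearly all actives have a fitted effect of over 55% in size.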 An outline of the steps:
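Cytotoxicity was measured in the same wells by CellTiter-Glo luminescence after 30 min at room temperature. Cells were ER-beta-bla HEK293T in charcoal-stripped serum, given compound together with 1 nM E2 and incubated 16 h at 37C.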

Test [3] in a line: qHTS assay to identify small molecule agonists or antagonists of the thyroid stimulating hormone receptor (TSHR) signaling pathway - wild type cell line counter screen (AID 1259384; calls by dose curve). In outline: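 Counter screen in untransfected Hek293: compounds (15-point titration, triplicate) plus phosphodiesterase inhibitor Ro20-1724 added after 18 h plating; 30 min RT. Intracellular cAMP via competitive d2/cryptate immunoassay, 1 h incubation.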

For test [4], the target named is Thyrotropin receptor (Homo sapiens) (UniProt P16473). The experiment in a line: qHTS assay to identify small molecule antagonists of the thyroid stimulating hormone receptor (TSHR) signaling pathway (AID 1259385; calls by dose curve; note: nearly all actives have a fitted effect of over 20% in size). In outline: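 Antagonist mode: compound-treated TSHR-expressing HEK293 cells were stimulated with 1.5 ng/mL TSH (final) in presence of Ro20-1724 for 30 min at RT. HTRF cAMP detection after 1 h; each compound tested at 15 concentrations, triplicate.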

A short description of test [5]: qHTS assay to identify small molecule agonists of the estrogen receptor alpha (ER-alpha) signaling pathway in the presence of an antagonist - cell viability counter screen (AID 1259386). Note: series mostly up to about 92 µM; nearly all actives have a fitted effect of over 30% in size. An outline of the steps: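 Compounds tested at 15 concentrations for 22 h at 37C alongside 10.0nM (final) ICI-182,780 antagonist, in VM7Luc4E2 cells grown in phenol red-free, charcoal-stripped medium. Viability read by CellTiter-Fluor fluorescence after 1 h reagent incubation.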

Test [6] has as its target Progesterone receptor (Homo sapiens) (UniProt P06401). The experiment in a line: qHTS assay to identify small molecule agonists of the progesterone receptor (PR) signaling pathway (AID 1346784; calls by dose curve; note: nearly all actives have a fitted effect of over 30% in size; note: potency is the fitted concentration of half-maximal effect). In outline: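 PR-UAS-bla HEK 293T cells (beta-lactamase reporter under UAS) in 2% charcoal-stripped FBS, dosed with 23 nL compound after 6 hr, incubated 16hr at 37C. LiveBLAzer B/G FRET substrate added, fluorescence read after 2 hours.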

Test [7] shares this target. The experiment in a line: qHTS assay to identify small molecule antagonists of the progesterone receptor (PR) signaling pathway (AID 1346795; active = well fitted inhibition curve with a large enough effect in the signal ratio in the repeat runs, not every such curve was filed as active; the % refers to the signal ratio). In outline:
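PR-UAS-bla HEK293T cells with beta-lactamase reporter under UAS control, in 2% charcoal-stripped FBS, treated with compounds plus 1 nM promegestone (R5020, final) for 16 hr at 37C. Read-out: FRET beta-lactamase substrate fluorescence after 2 hr at room temperature.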

A short description of test [8]: qHTS assay to identify small molecule antagonists of the progesterone receptor (PR) signaling pathway - cell viability counter screen (AID 1346798). Note: series mostly up to about 92 µM; nearly all actives have a fitted effect of over 50% in size. An outline of the steps: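 PR-UAS-bla HEK293T cells, 3,000/well in 2% charcoal-stripped FBS medium, dosed with compounds plus R5020 agonist and incubated 16 h at 37C. Viability then measured in the same wells by CellTiter-Glo luminescence after 30 min at RT.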

Test [9] is described as follows: qHTS assay to identify small molecule agonists of the progesterone receptor (PR) signaling pathway - cell viability counter screen (AID 1346799; calls by dose curve; note: nearly all actives have a fitted effect of over 45% in size). In outline: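 Counter screen in the PR-UAS-bla HEK293T wells (2% charcoal-stripped FBS, 16 h compound exposure at 37 C) after the bla read. CellTiter-Glo added, 30 min at room temperature, luminescence read as cell viability.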

Test [10] in a line: qHTS assay to identify small molecule antagonists of the TGF-beta/Smad signaling pathway - cell viability counter screen (AID 1346824). Note: nearly all actives have a fitted effect of over 50% in size. In outline:
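Cytotoxicity counter-screen run in the same wells as the beta-lactamase Smad reporter read: CellTiter-Glo luminescence after 30 min at room temperature. HEK 293T SBE-bla cells had 5 hr compound exposure at 37 C with TGF-beta1 (0.25 ng/mL stock).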

Test [11] can be described thus: qHTS assay to identify small molecule agonists of the TGF-beta/Smad signaling pathway - cell viability counter screen (AID 1346829). Note: top concentration of the series differs between compounds; nearly all actives have a fitted effect of over 45% in size. In outline:
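Here the cytotoxicity of library compounds is measured in SBE-bla HEK 293T cells treated for 5 hr, using CellTiter-Glo added to wells already read for the beta-lactamase reporter.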

The nature of test [12]: qHTS assay to identify small molecule agonists of the TGF-beta/Smad signaling pathway (AID 1346859; active = well fitted activation curve with a large enough effect in the signal ratio in the repeat runs, not every such curve was filed as active; the % refers to the signal ratio; note: series mostly up to about 77 µM). An outline of the steps: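 SBE-bla HEK293T cells plated overnight, then compound exposure for 5 h at 37 C. Beta-lactamase reporter read with LiveBLAzer B/G FRET substrate after 2 h at room temperature, fluorescence at 405 nm excitation, 460/530 nm emission.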
Test [13] concerns the target Thyrotropin-releasing hormone receptor (Homo sapiens) (UniProt P34981). Description: qHTS assay to identify small molecule antagonists of the thyrotropin-releasing hormone receptor (TRHR) signaling pathway (AID 1346877; active = well fitted inhibition curve with a large enough effect in the repeat runs, not every such curve was filed as active; note: series mostly up to about 51 µM). In outline:
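Antagonist mode: after a 5 min room-temperature compound exposure, cells were stimulated with 1 nM (final) TRH. Dye-loaded TRHR-HEK293 cells were used, and calcium-dependent fluorescence was followed for 3 min, with 15-point titrations run in triplicate.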

For test [14] the target is unchanged. Description: qHTS assay to identify small molecule agonists of the thyrotropin-releasing hormone receptor (TRHR) signaling pathway (AID 1346891; calls by dose curve; note: series mostly up to about 58 µM). In outline: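 HEK293 cells expressing TRHR plated 18 h at 37 C/5% CO2, calcium dye-loaded 2 h at 37 C, then compound added (agonist mode); kinetic calcium fluorescence read 3 min at 1 s intervals; 15 concentrations in triplicate.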

Test [15] addresses Estrogen receptor beta (Homo sapiens) (UniProt Q92731). Description: qHTS assay to identify small molecule agonists of the estrogen receptor beta (ER-beta) signaling pathway (AID 1259377; active = well fitted activation curve with a large enough effect in the signal ratio in the repeat runs, not every such curve was filed as active; the % refers to the signal ratio). In outline:
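ER-beta-UAS-bla HEK293T cells in medium with 2% charcoal-stripped FBS were exposed to compounds for 16 h at 37C. Beta-lactamase reporter activity was read as fluorescence after 2 h with LiveBLAzer B/G FRET substrate at room temperature.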

Test [16] has as its target Androgen receptor (Homo sapiens) (UniProt P10275). Description: qHTS assay to identify small molecule agonists of the androgen receptor (AR) signaling pathway in the presence of an antagonist (AID 1259381; calls by dose curve; note: potency is the fitted concentration of half-maximal effect; nearly all actives have a fitted effect of over 15% in size). An outline of the steps:
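Agonist-mode confirmation run against 3.0 uM final nilutamide: compounds titrated at 15 concentrations onto MDA-kb2 MMTV-luciferase reporter cells. Luminescence measured with ONE-Glo following 16 hr incubation, 37C, 0% CO2.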

For test [17], the target named is Estrogen receptor (Homo sapiens) (UniProt P03372). The experiment in a line: qHTS assay to identify small molecule agonists of the estrogen receptor alpha (ER-alpha) signaling pathway in the presence of an antagonist (AID 1259383; calls by dose curve; note: top concentration of the series differs between compounds; nearly all actives have a fitted effect of over 15% in size). In outline:
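Agonist-mode confirmation run in the presence of 10.0nM (final) ICI-182,780 antagonist. The reporter was ERE-driven luciferase in VM7Luc4E2 cells, grown in charcoal-stripped serum. Cells were exposed to 15-concentration compound series for 22hr, then ONE-Glo luminescence was read.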

Test [18] in a line: qHTS assay to identify small molecule agonists of the estrogen receptor beta (ER-beta) signaling pathway - cell viability counter screen (AID 1259380). Note: nearly all actives have a fitted effect of over 30% in size. An outline of the steps: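 Cell viability counter screen: CellTiter-Glo luminescence (30 min, room temperature) measured in the same wells as the beta-lactamase readout, after 16 hr compound exposure at 37C of ER-beta-bla HEK293T cells in 2% charcoal-stripped FBS medium.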

We go through four molecules from PubChem BioAssay (Tox21).

Unmarked numbers belong to inactive results. Inconclusive results are not listed. Active and inactive are the calls of the source. Unless noted, calls come from the whole dose curve; as a rule, active = well fitted curve in the direction sought with a large enough effect in the repeat runs; inconclusive = weak or mixed curves; inactive = no such curve, though single readings can be large; an effect the other way counts as inactive or inconclusive.

Chain of Progesterone receptor (Homo sapiens) (P06401 whole entry, looked up): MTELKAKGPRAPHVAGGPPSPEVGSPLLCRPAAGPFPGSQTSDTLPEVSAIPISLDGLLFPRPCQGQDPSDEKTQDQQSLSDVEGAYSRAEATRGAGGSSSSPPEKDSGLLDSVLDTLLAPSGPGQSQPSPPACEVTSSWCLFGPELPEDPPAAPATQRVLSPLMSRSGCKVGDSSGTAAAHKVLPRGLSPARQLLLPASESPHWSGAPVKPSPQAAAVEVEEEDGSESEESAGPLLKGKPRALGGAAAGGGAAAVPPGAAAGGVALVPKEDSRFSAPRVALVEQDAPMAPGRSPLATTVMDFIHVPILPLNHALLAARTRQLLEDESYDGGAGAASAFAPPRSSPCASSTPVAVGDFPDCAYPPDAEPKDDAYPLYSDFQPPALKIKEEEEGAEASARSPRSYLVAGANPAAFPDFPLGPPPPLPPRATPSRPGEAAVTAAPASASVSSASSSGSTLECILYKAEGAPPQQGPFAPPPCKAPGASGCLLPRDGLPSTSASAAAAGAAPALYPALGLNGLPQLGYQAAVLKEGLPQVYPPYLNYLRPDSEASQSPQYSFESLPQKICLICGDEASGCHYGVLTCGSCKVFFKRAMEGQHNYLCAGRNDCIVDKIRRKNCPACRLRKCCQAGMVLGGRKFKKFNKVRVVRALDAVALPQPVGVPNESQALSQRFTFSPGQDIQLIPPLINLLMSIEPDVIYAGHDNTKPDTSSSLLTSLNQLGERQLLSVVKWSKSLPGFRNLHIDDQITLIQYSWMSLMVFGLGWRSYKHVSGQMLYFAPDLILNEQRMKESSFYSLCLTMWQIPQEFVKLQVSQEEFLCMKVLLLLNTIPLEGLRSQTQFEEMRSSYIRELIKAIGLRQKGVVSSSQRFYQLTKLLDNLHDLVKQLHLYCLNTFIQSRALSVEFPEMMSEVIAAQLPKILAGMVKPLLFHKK
Chain of Thyrotropin receptor (Homo sapiens) (P16473 whole entry, looked up): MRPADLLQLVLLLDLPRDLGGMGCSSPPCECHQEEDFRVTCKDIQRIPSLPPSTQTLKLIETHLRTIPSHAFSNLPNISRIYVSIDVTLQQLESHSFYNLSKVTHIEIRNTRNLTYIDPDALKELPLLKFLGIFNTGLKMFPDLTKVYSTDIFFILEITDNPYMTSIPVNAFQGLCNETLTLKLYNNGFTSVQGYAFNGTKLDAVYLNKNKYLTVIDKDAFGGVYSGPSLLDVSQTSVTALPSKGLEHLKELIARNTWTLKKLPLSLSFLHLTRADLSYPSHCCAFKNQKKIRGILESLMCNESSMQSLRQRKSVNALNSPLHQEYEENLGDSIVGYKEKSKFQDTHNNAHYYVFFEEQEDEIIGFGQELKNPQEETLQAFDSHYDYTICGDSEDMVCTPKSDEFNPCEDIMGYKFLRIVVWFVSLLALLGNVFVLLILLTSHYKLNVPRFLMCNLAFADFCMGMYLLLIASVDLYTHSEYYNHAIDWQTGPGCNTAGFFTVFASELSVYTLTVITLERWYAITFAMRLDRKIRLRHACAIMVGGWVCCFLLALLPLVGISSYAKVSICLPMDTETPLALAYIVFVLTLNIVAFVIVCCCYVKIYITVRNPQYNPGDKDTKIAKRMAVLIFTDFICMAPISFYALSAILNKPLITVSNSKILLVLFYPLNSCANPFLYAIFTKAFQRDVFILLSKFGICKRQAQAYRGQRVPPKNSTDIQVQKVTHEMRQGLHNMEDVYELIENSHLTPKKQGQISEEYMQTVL
Chain of Thyrotropin-releasing hormone receptor (Homo sapiens) (P34981 whole entry, looked up): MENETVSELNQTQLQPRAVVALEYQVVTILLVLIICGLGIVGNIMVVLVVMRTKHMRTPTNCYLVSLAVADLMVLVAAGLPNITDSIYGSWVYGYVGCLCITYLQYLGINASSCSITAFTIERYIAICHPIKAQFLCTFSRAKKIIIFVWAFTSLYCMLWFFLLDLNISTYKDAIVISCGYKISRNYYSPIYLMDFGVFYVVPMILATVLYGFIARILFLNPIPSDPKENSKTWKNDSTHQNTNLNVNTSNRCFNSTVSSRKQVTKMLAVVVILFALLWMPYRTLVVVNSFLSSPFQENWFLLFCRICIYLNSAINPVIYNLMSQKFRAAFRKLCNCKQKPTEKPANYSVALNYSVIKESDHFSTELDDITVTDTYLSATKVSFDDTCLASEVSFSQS
Chain of Estrogen receptor (Homo sapiens) (P03372 whole entry, looked up): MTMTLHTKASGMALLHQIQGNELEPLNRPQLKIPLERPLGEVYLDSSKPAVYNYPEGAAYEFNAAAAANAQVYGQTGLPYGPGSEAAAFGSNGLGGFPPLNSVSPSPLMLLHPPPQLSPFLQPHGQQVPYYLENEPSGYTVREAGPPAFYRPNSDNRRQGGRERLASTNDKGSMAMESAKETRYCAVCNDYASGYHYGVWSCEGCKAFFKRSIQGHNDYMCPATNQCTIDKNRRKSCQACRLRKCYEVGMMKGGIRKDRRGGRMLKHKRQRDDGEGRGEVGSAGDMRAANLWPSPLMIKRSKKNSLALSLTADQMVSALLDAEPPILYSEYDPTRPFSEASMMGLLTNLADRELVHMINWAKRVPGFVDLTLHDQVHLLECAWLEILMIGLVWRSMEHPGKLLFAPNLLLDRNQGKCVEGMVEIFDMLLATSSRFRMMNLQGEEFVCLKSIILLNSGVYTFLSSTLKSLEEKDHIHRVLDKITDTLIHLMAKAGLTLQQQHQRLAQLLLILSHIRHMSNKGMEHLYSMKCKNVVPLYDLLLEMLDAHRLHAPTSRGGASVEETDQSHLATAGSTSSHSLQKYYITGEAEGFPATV
Chain of Estrogen receptor beta (Homo sapiens) (Q92731 whole entry, looked up): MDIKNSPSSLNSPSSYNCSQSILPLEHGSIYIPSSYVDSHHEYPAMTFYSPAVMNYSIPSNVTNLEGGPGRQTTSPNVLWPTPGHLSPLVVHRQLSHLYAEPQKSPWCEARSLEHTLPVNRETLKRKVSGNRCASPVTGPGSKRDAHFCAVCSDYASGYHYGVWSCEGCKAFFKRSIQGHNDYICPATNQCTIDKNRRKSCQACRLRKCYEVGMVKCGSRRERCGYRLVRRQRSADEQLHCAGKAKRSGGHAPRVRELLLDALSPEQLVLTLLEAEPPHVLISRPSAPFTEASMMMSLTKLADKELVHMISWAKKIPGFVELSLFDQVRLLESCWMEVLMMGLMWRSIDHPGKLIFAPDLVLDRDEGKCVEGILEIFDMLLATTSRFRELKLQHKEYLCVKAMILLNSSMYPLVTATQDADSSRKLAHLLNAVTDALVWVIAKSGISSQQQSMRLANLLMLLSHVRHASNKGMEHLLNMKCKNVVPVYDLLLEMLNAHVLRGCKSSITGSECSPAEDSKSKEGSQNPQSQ
Chain of Androgen receptor (Homo sapiens) (P10275 whole entry, looked up): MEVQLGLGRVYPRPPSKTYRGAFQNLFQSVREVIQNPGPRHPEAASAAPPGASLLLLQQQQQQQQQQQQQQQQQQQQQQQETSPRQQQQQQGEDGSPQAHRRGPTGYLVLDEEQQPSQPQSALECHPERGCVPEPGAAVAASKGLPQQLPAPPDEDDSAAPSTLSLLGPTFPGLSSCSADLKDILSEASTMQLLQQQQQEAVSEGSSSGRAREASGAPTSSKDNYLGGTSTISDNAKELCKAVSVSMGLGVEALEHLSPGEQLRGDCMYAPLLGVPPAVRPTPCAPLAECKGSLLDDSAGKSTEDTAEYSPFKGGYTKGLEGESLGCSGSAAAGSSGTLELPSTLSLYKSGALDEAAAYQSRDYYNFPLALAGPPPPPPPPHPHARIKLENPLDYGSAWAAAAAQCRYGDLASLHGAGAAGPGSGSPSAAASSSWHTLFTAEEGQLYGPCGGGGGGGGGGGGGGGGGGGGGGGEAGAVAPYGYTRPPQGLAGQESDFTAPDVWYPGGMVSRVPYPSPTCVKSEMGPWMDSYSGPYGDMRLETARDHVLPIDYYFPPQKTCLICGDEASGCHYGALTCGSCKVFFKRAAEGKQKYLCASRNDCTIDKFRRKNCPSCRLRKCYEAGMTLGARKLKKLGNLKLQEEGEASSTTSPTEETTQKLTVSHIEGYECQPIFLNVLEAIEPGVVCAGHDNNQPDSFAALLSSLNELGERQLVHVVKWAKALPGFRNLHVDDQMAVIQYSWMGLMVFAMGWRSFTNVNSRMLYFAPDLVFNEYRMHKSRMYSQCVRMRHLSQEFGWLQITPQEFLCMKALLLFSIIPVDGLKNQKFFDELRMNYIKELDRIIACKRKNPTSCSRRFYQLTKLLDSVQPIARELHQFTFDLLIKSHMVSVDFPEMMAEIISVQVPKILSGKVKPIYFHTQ

With `CCCc1nn(C)c2c(=O)[nH]c(-c3cc(S(=O)(=O)N4CCN(C)CC4)ccc3OCC)nc12`, the Potency entry in test [1], in [5], in test [7], in test [8], in [9] and in test [14] was “inactive” in each case. Further, the result in test [2], in test [3], in test [4], in test [10], in [11] and in test [12] was inactive. Further, the result in [13] was inactive. Further, in test [6], the Potency is 13300 nM (active).

As to `CCCC(=O)O[C@]1(C(=O)CC)CC[C@H]2[C@@H]3CCC4=CC(=O)CC[C@]4(C)[C@H]3[C@@H](O)C[C@@]21C`, the Potency entry in test [15], in test [1], in [5], in test [7], in test [8] and in [9] was “inactive” in each case. Further, in test [14], the Potency entry is “inactive”. The Potency in test [16] was 13.3 nM (active); in test [6], 7.5 nM (active). The result in [17], in test [10], in test [11], in test [12] and in test [13] was inactive.

As to `CCCCOC(=O)CCC(C)=O`, the Potency entry in test [1], in test [18], in [5], in test [7], in test [8] and in test [9] was “inactive” throughout. In addition, in [14], the Potency result was “inactive”. Also, the call in test [2], in [17], in [3], in test [4], in [10] and in [11] was inactive. Further, the molecule was called inactive in test [12] and in test [13].

Turning to `CC(C)(C)C(=O)Oc1ccc(S(=O)(=O)Nc2ccccc2C(=O)NCC(=O)O)cc1`, the Potency result in test [1], in test [18], in test [5], in test [6], in test [7] and in [8] was “inactive” throughout. Also, the Potency result in test [9] and in [14] was “inactive” throughout. Further, the molecule was called inactive in test [2], in test [17], in [3], in test [4], in test [10] and in [11]. Further, the outcome in test [12] and in test [13] was inactive.
